ATG4B inh – inhibitors of human ATG4B cysteine protease; 340,000 tested, 0.51% active; AID 504462; inhibition, % at 8.33 µM; ATG4B cleavage of LC3-PLA2, NBD-HPC fluorescence, 1 h; Q9Y4P1; in the data active = inhibition above about 40%
Target sequence (Q9Y4P1 whole entry, looked up): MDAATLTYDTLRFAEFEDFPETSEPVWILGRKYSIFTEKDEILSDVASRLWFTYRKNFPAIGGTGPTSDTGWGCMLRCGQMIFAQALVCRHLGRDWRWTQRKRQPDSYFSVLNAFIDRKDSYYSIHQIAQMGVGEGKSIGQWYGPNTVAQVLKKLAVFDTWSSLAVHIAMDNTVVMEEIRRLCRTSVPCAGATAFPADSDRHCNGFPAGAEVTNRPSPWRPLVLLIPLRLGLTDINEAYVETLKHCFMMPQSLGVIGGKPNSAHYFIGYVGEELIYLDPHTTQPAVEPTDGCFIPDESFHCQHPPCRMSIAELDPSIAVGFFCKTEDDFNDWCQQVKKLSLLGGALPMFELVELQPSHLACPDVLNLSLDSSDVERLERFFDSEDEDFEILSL
PfHsp90 set2 – inhibits growth of yeast expressing Plasmodium falciparum Hsp90 | S. cerevisiae expressing PfHsp90, BacTiter-Glo ATP, 48 h; yeast lacking PDR1 and PDR3 efflux regulators | inhibition, % at 9.4 µM | 310,000 tested, 0.32% active;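 active = every replicate shows inhibition above about 80%, whatever the replicate mean, limit read from the data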
tim23-1 inh – inhibits growth of tim23-1 mutant yeast | S. cerevisiae tim23-1 growth, BacTiter-Glo luminescence, 24 h | inhibition, % at 20 µM | 330,000 tested, 1.3% active;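 active = growth inhibition of the mutant yeast at or above 50%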;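 also: temperature-sensitive mutant grown at 25 °C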
SKKanGAS inh – SKKanGAS growth inhibition; S. pyogenes SKKanGAS, kanamycin growth, BacTiter-Glo, 6 h; inhibition, % at 7.5 µM; 300,000 tested, 1.3% active;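 active = mean replicate score, as percent of positive control median, at least 50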;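 also: strain carries kanamycin resistance gene driven by streptokinase promoter and grows in 40 µg/ml kanamycin; loss of luminescence reflects streptokinase promoter inhibition or plain growth inhibition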
TIM10 inh – inhibits growth of TIM10 yeast strain. S. cerevisiae TIM10 strain growth, BacTiter-Glo luminescence, 24 h. inhibition, % at 10 µM. 330,000 tested, 1.4% active;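 active = inhibition of 40% or more at the single tested concentration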;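 also: wild-type TIM10 isogenic control strain grown at permissive 25 °C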
tim10-1 inh – tim10-1 yeast growth inhibition; inhibition, % at 20 µM; S. cerevisiae tim10-1 ts strain growth, BacTiter-Glo, 24 h; 330,000 tested, 2.2% active;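 active = inhibition of at least 40%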;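 also: mutant grown at 25 °C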
tim10 confirm – TIM10 yeast growth inhibition, confirmed. inhibition, % at 10 µM. 4,600 tested, 63% active. S. cerevisiae tim10 strain growth, BacTiter-Glo luminescence, 24 h. shares compounds with TIM10 inh;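 active = inhibition of yeast growth at or above a set limit in either of two replicates at 10 µM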; also: this counterscreen used the strain with wild-type TIM10
Large screens that a line does not name were inactive (follow-up assays come after a bar, where shown). This is a sample that favours compounds with a hit; in the whole collection about 4.7% have one here.

Cc1nn2c(-c3ccc(S(=O)(=O)N4CCN(CCO)CC4)o3)nnc2c2ccccc12	none
O=C(NN1C(=O)c2ccccc2NC1c1ccc([N+](=O)[O-])o1)c1ccc(Br)cc1 (stereo unspecified)	TIM10 inh 55 | tim10 confirm 61
CC(C)(O)/C=C1/Oc2ccccc2C1N1CCCCC1 (stereo unspecified)	none
C#CCOc1nc(Nc2cccc([N+](=O)[O-])c2)nc(OCC#C)n1	TIM10 inh 41 | tim10 confirm 42
CCc1nnc(NC(=O)Cc2ccc(S(=O)(=O)N3CCCCC3)cc2)s1	none (no result: SKKanGAS inh)
COc1ccc(OC)c(NC(=O)COC(=O)C2CCN(C(=O)c3ccc(Cl)cc3)CC2)c1	none
CC(C)(C)n1nnnc1C(c1cccnc1)N1CCN(C2CCCCC2)CC1 (stereo unspecified)	none
O=C(O/N=C1/CCCc2occc21)c1ccc(Cl)cc1Cl	TIM10 inh 44 | tim10 confirm 38
CC(C)(C)c1csc(NC(=O)c2ccncc2)n1	none
S=c1nc(-c2sccc2OCc2ccc(Cl)cc2Cl)[nH][nH]1	TIM10 inh 41 | tim10 confirm 29
Cc1nc(N2CCNCC2)c2c3c(sc2n1)CCCC3	none
CC(Oc1cccc(Br)c1)C(=O)Nc1cccc(S(=O)(=O)N2CCOCC2)c1 (stereo unspecified)	none (no result: SKKanGAS inh)
O=C(COC(=O)c1c(F)cccc1F)NCc1cccs1	TIM10 inh 71 (no result: PfHsp90 set2, SKKanGAS inh) | tim10 confirm inactive
Cc1ccc(/C=N/NC(=O)NN(C)c2ncc(C(F)(F)F)cc2Cl)cc1	TIM10 inh 41 (no result: PfHsp90 set2) | tim10 confirm 45
Cc1ccccc1-c1cn(-c2ccccc2)c(=S)[nH]1	TIM10 inh 41 | tim10 confirm 51
Cc1cc(C(=O)N2CCN(c3cccc(Cl)c3)CC2)c(C)o1	none
CC(C)(C)C(=O)N1CCN(c2ccnc3cc(Cl)ccc23)CC1	none
CC(=O)N/C(=C\c1ccccc1)C(=O)OCCCOC(=O)/C(=C/c1ccccc1)NC(C)=O	none
N#Cc1nc(-c2ccccc2F)oc1N1CCN(C(=O)c2ccco2)CC1	none
COc1ccc(C(=S)N2CCOCC2)cc1OC(=O)c1cccc([N+](=O)[O-])c1	TIM10 inh 41 | tim10 confirm inactive
COc1ccc(N2C(=O)/C(=C/c3ccc([N+](=O)[O-])cc3)C=C2c2ccccc2)cc1	none
COc1ccc(C(=O)N2CC3(CC(c4cccc(NC(=O)CC(c5ccccc5)c5ccccc5)c4)=NO3)C[C@H]2C(N)=O)cc1 (stereo partly specified)	TIM10 inh 96 | tim10 confirm inactive
COc1cccc(C(=O)Nn2c(-c3cccs3)nc3ccccc3c2=O)c1OC	TIM10 inh 41 | tim10 confirm 35
COc1cc2c(cc1OC)C(c1cc(Br)ccc1O)N(C(C)=O)CC2 (stereo unspecified)	none
NS(=O)(=O)c1ccc(CCNCc2cccnc2)cc1	none
C=C(C)COc1ccc(-c2[nH]ncc2-c2ccc(Br)cc2)c(O)c1	SKKanGAS inh 65, TIM10 inh 49 | tim10 confirm inactive
O=C1NCC(O)=C1C=NCCCO	none
CCOC(=O)c1sc2nc(CSc3ccccc3)nc(N3CCCN(C)CC3)c2c1C	TIM10 inh 41 | tim10 confirm inactive
CN(C)S(=O)(=O)c1cccc(NC(=O)CN(CCO)CC(=O)Nc2cccc(S(=O)(=O)N(C)C)c2)c1	none
CC(C)CCOc1cccc(OCC(=O)Nc2ccncc2)c1	PfHsp90 set2 103, TIM10 inh 56 | tim10 confirm 50
COc1ccc(-c2[nH]n(-c3ccc([N+](=O)[O-])cc3)c(=O)c2C=NCc2ccncc2)cc1	TIM10 inh 43 (no result: SKKanGAS inh) | tim10 confirm inactive
COc1ccc(-c2cn3cc(C(F)(F)F)cc(Cl)c3n2)cc1	TIM10 inh 52 | tim10 confirm 37
Cn1cccc1/C=C1\Cc2ccccc2C1=O	none
CC(C)CNc1nnnc2c1sc1nc(N3CCOCC3)c3c(c12)CC(C)(C)SC3	TIM10 inh 40 | tim10 confirm inactive
NNc1nc2c(-c3ccc(Cl)cc3)nnn2c2ccccc12	TIM10 inh 69 | tim10 confirm 70
CCC(=O)Nc1c2c(nn1-c1ccc([N+](=O)[O-])cc1)CS(=O)(=O)C2	none
Cc1cc(C)n(CC(=O)N2c3ccccc3Sc3ccc(C(F)(F)F)cc32)n1	TIM10 inh 42 | tim10 confirm inactive
CC(C)C(=O)Nc1ncc(Cc2ccc(Cl)cc2)s1	TIM10 inh 47 | tim10 confirm 34
O=[N+]([O-])c1cccc(-c2ccc(/C=N/NC(=S)Nc3ccccc3)o2)c1	TIM10 inh 47 | tim10 confirm 48
CN(CC(=O)Nc1ccccc1Cl)C(=O)COC(=O)c1ccc([N+](=O)[O-])s1	TIM10 inh 47 (no result: SKKanGAS inh) | tim10 confirm 52
CCn1c(C)c(C)c2cc(C(=O)NCCCN3CCCC3)ccc21	none
Clc1ccc(Cl)c2sc(N3CCOCC3)nc12	none
O=C1Nc2ccc(Br)cc2C12NNc1ccccc1O2 (stereo unspecified)	PfHsp90 set2 106, TIM10 inh 45 | tim10 confirm 69
Cc1ccc(NC(NC(=O)c2cccs2)C(Cl)(Cl)Cl)cc1 (stereo unspecified)	TIM10 inh 50 | tim10 confirm 38
Cn1cnc([N+](=O)[O-])c1S(=O)(=O)c1ccc(Cl)cc1	none (no result: tim23-1 inh, TIM10 inh, tim10-1 inh)
COC(=O)c1ccc(NC(=S)N2CCN(Cc3ccc(Cl)cc3)CC2)cc1	TIM10 inh 49 | tim10 confirm 36
CCOc1ccccc1/C=N/n1c(C2CCCCC2)n[nH]c1=S	TIM10 inh 43 | tim10 confirm 50
CSc1ccc(Cl)c(C(=O)NCCOc2ccccc2)c1	none
CC1CCN(C(=O)COc2ccc3ccccc3c2Br)CC1	none (no result: ATG4B inh, PfHsp90 set2)
COCCCn1nnnc1SCC(=O)N1CCN(C(=O)c2ccco2)CC1	none
CN(NC(=O)Nc1ccc(Cl)cc1)c1ncc(C(F)(F)F)cc1Cl	none
C=CCSc1nnc2c(n1)[nH]c1c(C)cccc12	TIM10 inh 47 | tim10 confirm 37
Cc1[nH]c(C)c(S(=O)(=O)NCc2ccc(F)cc2)c1C(=O)N1CCCC1	none
CCc1ccccc1NC(=O)c1ccc([N+](=O)[O-])s1	TIM10 inh 50 | tim10 confirm 43
O=C(N/N=C/c1ccncc1)c1cc2ccccc2o1	TIM10 inh 43 | tim10 confirm 36
COc1ccc(O)c(/C=N/NC(=O)CN2CCS(=O)(=O)CC2)c1	none

Bioassay records deposited in PubChem by several laboratories.
